Source: PubChem BioAssay AID777 (Sanford-Burnham Center for Chemical Genomics, 2007)
Screen size: about 96,000 compounds; about 19,000 (20%) were called active. A selection follows. A number with no mark means an inactive call.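 The calls were made as follows: active = blocking of liver enzyme CYP2C9 beyond about 50% at 5 µM (limit read from the data); inactive = the rest.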

Molecular target: Cytochrome P450 2C9 (Homo sapiens) (UniProt P11712)
Assay: blockers of cytochrome P450 2C9 activity – biochemical, luminescence, ADME assay, primary screen (AID 777)
Settings: CYP2C9 Supersomes, luciferin-H conversion, at 5 µM, hits give high values

Cytochrome P450 2C9 (Homo sapiens), sequence (P11712 whole entry, looked up): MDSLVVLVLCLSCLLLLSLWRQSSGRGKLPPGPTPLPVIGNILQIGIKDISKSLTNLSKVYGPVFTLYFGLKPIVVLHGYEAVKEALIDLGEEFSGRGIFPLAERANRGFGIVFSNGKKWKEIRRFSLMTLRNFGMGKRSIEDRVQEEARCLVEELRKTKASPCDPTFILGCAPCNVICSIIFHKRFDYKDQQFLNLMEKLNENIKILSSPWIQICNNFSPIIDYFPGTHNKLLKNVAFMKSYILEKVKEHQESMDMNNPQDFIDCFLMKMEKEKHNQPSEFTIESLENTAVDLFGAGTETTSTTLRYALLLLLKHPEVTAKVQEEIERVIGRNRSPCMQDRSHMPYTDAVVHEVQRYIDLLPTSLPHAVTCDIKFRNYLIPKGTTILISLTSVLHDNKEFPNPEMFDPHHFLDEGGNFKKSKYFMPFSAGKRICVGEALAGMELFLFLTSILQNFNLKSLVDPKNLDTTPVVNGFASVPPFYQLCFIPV

SMILES	inhibition
COc1ccccc1Nc1ncnc2c1oc1ccccc12	19.7%
CC(C)(C)NC(=O)COc1ccc(CNc2ccc3[nH]c(=O)[nH]c3c2)cc1	31.4%
O=C(CSc1ncccn1)NCCc1ccccc1	17%
O=C(NC1(C(F)(F)F)N=C2SCCN2C1=O)c1ccco1 (configuration not stated)	-10%
Cc1nc(NC(=O)CCC(=O)O)sc1C(=O)N(C)C	24.5%
O=c1cc(CN2CCN(c3cccc(Cl)c3)CC2)c2cc3c(cc2o1)CCCC3	58.6% (active)
COc1ccc(-c2nc(CCNC(=O)c3ccc(Br)o3)cs2)cc1	62.2% (active)
CSc1nc(-c2ccco2)nn1C(=O)CCc1ccccc1	-12.3%
Cn1cc(CCC(=O)NCc2ccc3c(c2)OCO3)c2ccccc21	-124%
Cc1ccc(C)c(N2CCN(S(=O)(=O)c3ccc4c(c3)oc(=O)n4C)CC2)c1	88.4% (active)
CC1(C)Cc2ccccc2-c2nc(CN3CCOCC3)[nH]c(=O)c21	15.5%
Cn1nc(-c2ccccc2)c(-c2nc(-c3ccc(Cl)cc3)no2)c1Cl	0.9%
COc1cccc(-c2nnc(NC(=O)c3ccc(S(=O)(=O)N(CC(C)C)CC(C)C)cc3)o2)c1	58.9% (active)
CN1CCN(C(=O)C2C3C=CC(C3)C2C(=O)O)CC1 (configuration not stated)	-9.2%
O=C(NCc1ccco1)c1cc(-c2cccnc2)nc2ccc(Cl)cc12	17.9%
Cc1cc(NC(=O)CCC(=O)N(c2cccc(F)c2)C(C(=O)NC2CCCC2)c2ccncc2)no1 (configuration not stated)	77.9% (active)
CCNC(=O)c1c(O)c2cccc3c2n(c1=O)CC3	10.3%
CCOc1[nH]n(-c2ccc(Cl)cc2)c(=O)c1C=Nc1ccc(O)cc1	37%
Cn1c(=O)c(C(=O)Nc2ncccn2)c(O)c2ccccc21	-24.6%
COc1cccc(CNc2nc3nc4c(c(=O)n3[nH]2)CCC4)c1	15.1%
O=C(c1ccco1)N1CCN(C(=O)C2CC(c3ccc(F)cc3)=NO2)CC1 (configuration not stated)	5.7%
O=C(CCN1C(=O)C2C3C=CC(C3)C2C1=O)Nc1ccccc1F (configuration not stated)	-2.2%
CCCCNC(=O)c1ccccc1NC(=O)c1ccccc1N(C)S(C)(=O)=O	-0.4%
O=C1C2(c3ccccc3)CN(CCCO)CC1(c1ccccc1)CN(CCCO)C2	7.8%
CC(=O)c1c(C)c[nH]c1C	-23.3%
NC(=O)CCCC1=NS(=O)(=O)c2ccccc2N1	4.2%

SMILES	inhibition
CN=C1SC(C(=O)O)CC(=O)N1C (configuration not stated)	-6.4%
COc1ccc(-c2noc(CSc3ccc(C)cc3)n2)cc1	52.3% (active)
COc1ccc(S(=O)(=O)Nc2c(C)n(C)n(-c3ccccc3)c2=O)cc1	-4.2%
O=C(O)c1cc(S(=O)(=O)N2CCCCCC2)c(Cl)cc1Cl	22.4%
O=S(=O)(NCc1cccnc1)c1ccc(Cl)nc1	6.6%
CCc1ccc2oc(-c3ccc(N)cc3)nc2c1	-59.8%
C=CCn1c(SCc2cc(C(=O)OC)c(C)o2)nnc1-c1ccncc1	57.4% (active)
COCCCn1c(SCc2cccc(OC)c2)nc2cc(OC)c(OC)cc2c1=N	71.3% (active)
COC(C)(C)[C@]12CC(O)(C(C)C)ON1[C@H]1CCCCC1N2O (some centres not stated)	-1.4%
O=C(CN1CCOCC1)Nc1ccc(NC(=O)CN2CCOCC2)c(Cl)c1	-1.8%
OC(COc1ccc2c(c1)CCC2)CN1CCN(c2cccc(Cl)c2)CC1 (configuration not stated)	-14.4%
CC(C)c1nc2ccc(C(=O)O)cc2[nH]1	5.8%
Cc1ccc(NC(=O)C2CC(c3ccc(F)cc3)=NO2)cc1 (configuration not stated)	22.1%
O=C(Nc1cc(-c2nn(CC(=O)N3CCCCC3)c(=O)c3ccccc23)ccc1N1CCOCC1)c1ccc(Cl)cc1	0.2%
Cc1nc(C)c(-c2csc(NCCc3ccccc3)n2)s1	39%
COC(=O)C(C)Oc1ccc2c(-c3cccc([N+](=O)[O-])c3)cc(=O)oc2c1 (configuration not stated)	28.8%
COc1ccccc1NC1=NC2(CCCC2)N=C(N)N1	-4%
O=c1c2ccccc2nc(CSc2nnnn2-c2ccccc2)n1-c1ccccc1	-6.4%
CCn1nc(NC(=O)c2ccco2)c2cc3ccc(C)cc3nc21	19.8%
CCCCNC(=O)C1CCCNC1=O (configuration not stated)	-10.4%
CCCOC(=O)CC1C(=O)NCCN1Cc1ccc(F)cc1 (configuration not stated)	6.4%
CCC(CC)C(=O)N1CC(=O)Nc2ccc(Br)cc2C1c1ccccc1 (configuration not stated)	49.6%
O=C1Nc2ccc(Br)cc2/C1=N/N=C/C1=C(N2CCOCC2)C(=C\c2ccccc2)/CC1	84.9% (active)
COc1ccccc1N1CCN(C(=O)c2cc(-c3ccc(Br)cc3)on2)CC1	-12%
O=C(CCN1C(=O)c2ccccc2C1=O)NCCN1CCOCC1	-18.8%
CC(NC(=O)C1CCC(CNc2c(N3CCOCC3)c(=O)c2=O)CC1)c1ccccc1 (configuration not stated)	-6.7%

SMILES	inhibition
Cc1nnc(NC(=O)CSc2nc(C3CCCCC3)nc3ccccc23)s1	20.1%
O=C(O)C1CCCN(S(=O)(=O)c2cccc3cccnc23)C1 (configuration not stated)	-20.2%
COc1ccc(C)cc1-n1nnnc1SCC(=O)c1cc(C)n(Cc2ccco2)c1C	27.2%
COc1nc(NCc2ccc(Cl)cc2)nc(OC)n1	9.7%
COC(=O)C(CC(=O)Nc1cc(C)ccc1C)Nc1ccccc1OC (configuration not stated)	7.7%
COc1cc(OC)cc(C(=O)Nc2ccc(-c3nc4ccccc4o3)c(O)c2)c1	-18.6%
CCOC(=O)CSC1=C(C#N)C(c2sccc2C)CC(=O)N1 (configuration not stated)	54.8% (active)
COC(=O)COc1ccc2oc(=O)cc(C)c2c1	-9.3%
CC1(C)NC(=O)N(CCCCSc2ccc(Cl)cc2)C1=O	85.8% (active)
COc1ccc(C(=O)Cc2cnn(-c3ccccc3)c2)c(O)c1	5%
O=c1onc(-c2cccs2)n1Cc1ccccc1	4.9%
CCOc1ccc(S(=O)(=O)n2ccnc2)c2ccccc12	93.2% (active)
COc1ccc(CCNC(=O)C2CCN(c3nn4c(=O)cc(C)nc4s3)CC2)cc1OC	-11.8%
CCOC(=O)CSc1nccc(N(C)C)c1C#N	-35%
Cc1nc(SCC(=O)c2ccccc2)c([N+](=O)[O-])[nH]1	39.1%
CS(=O)(=O)N(C(=O)NC(=O)NC1CCS(=O)(=O)C1)C1CCCCC1 (configuration not stated)	9.2%
NC(N)=N/N=C/c1ccc(OCc2ccc(Cl)cc2Cl)cc1	-11.8%
Cc1ccc(S(=O)(=O)N2C3C=CC(C3)C2C(=O)O)cc1 (configuration not stated)	-4.8%
COc1ccccc1Nc1nc(N)nc(CN(C)C2CCCCC2)n1	-18.4%
CCOC(=O)N1CCN(C(=O)Cc2ccc(-n3c(=S)[nH]c4ccccc4c3=O)cc2)CC1	11.8%
O=C(O)c1ccc(NS(=O)(=O)c2cccc3nsnc23)cc1	-5.5%
CC(NCCO)C(=O)C12CC3CC(CC(C3)C1)C2 (configuration not stated)	-0.7%
O=C(COc1ccccc1F)NC1CC1	-15.2%
Cc1ccc2cc(CCNC(=O)c3c(-c4ccccc4Cl)noc3C)c(=O)[nH]c2c1	93.8% (active)
O=C1CC2(CCCCC2)Oc2ccc(OCC(=O)N3CCOCC3)cc21	2.2%
CSc1nc(C)cc(SC(C(C)=O)C(=O)Nc2ccccc2)n1 (configuration not stated)	65.3% (active)

SMILES	inhibition
Cc1nn(Cc2ccccc2Cl)c(C)c1NC(=O)Cn1nc([N+](=O)[O-])c(Cl)c1C	11%
O=C(NCCc1ccccn1)c1ccc(COc2ccccc2)o1	13.4%
CC(=O)C1C(c2ccc(Cl)cc2)NC(=O)NC1(O)C(F)(F)F (configuration not stated)	-9.5%
COc1ccc(N(C(=O)c2cccnc2)S(=O)(=O)c2ccc3c(c2)n(C)c(=O)n3C)cc1	86.2% (active)
COc1cc(/C=N/Nc2nn3cnnc3c3ccccc23)cc(OC)c1OC	25.9%
COc1ccc(CCN(C)CCN2C(=O)c3ccccc3C2=O)cc1OC	-9.6%
COc1cccc2sc(Nc3nc(C)c(C(C)=O)s3)nc12	64.5% (active)
O=C1Nc2cc(Cl)c(Cl)cc2N(O)N1c1cc(Cl)cc(Cl)c1	89.3% (active)
COCc1cc(C)nc2sc3c(=O)n(-c4cccc5ccccc45)nnc3c12	26.8%
CCOC(=O)c1ccc(NC(=O)CSc2nnc(COc3ccccc3OC)n2C)cc1	11.7%
CC(=O)c1cc(C#N)c(SCC(=O)C(C)(C)C)nc1C	22.5%
Cc1ccccc1-c1ccc(Nc2ccc(C(=O)N3CCOCC3)cc2)nn1	34.1%
CCCCNC(=O)OC(C)CNC(=O)OC (configuration not stated)	-7.6%
Cc1cc(C)c(OCC(=O)N/N=C/c2ccco2)c(C)c1	-17.6%
COc1ccccc1CNC(=O)CCCNS(=O)(=O)c1cccc2nsnc12	-32.2%
Cc1ccccc1OCc1nnc(SCC(=O)N2c3ccccc3Sc3ccc(Cl)cc32)o1	57.3% (active)
O=C(Nc1ccc2nc3n(c(=O)c2c1)CCCCC3)c1ccccc1Cl	41.7%
COC(=O)CNC(c1ccccc1Cl)c1cc(Br)ccc1NC(=O)CCN1CCOCC1 (configuration not stated)	7.3%
Cc1cc(NC(=O)c2cc(-c3cccs3)on2)nn1Cc1ccc(Cl)cc1	-17.2%
COc1ccc(-n2c(SCC(=O)NCc3cccs3)nnc2-c2ccoc2C)cc1	66.1% (active)
CN(CC(=O)Nc1cccc2c1CCCC2)S(=O)(=O)c1ccc(Cl)cc1	-18.4%
COc1ccc(C2C(C#N)=C(N)Oc3cc(N)ccc32)cc1OC (configuration not stated)	85.7% (active)
Cc1ccc(C(=O)OC2=CC(=O)CC(C)(C)C2)cc1	28.3%
O=c1[nH]n(-c2cccc(Cl)c2)c2ncccc12	-10.7%
